Test results published in PubChem BioAssay AID1159580 (chemical genetic matrix, 2015).
Values joined by “and” are separate entries in the source; they are usually repeats but may differ in a detail not shown here. Equal entries are not always repeated. Out of some 5,500 compounds screened, about 2,000 (36%) were called active. Inconclusive results (about 18%) are left out. Cut-off read from the data, not from the text of the source: active = normalized growth mostly below about 0.91 (no sharp cut-off); inconclusive = no clear call, values can overlap the other calls; inactive = mostly above about 0.92. Some of the results follow.

Assay: chemical genetic growth profiling, strain panel (AID 1159580);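 note: tested at 20 µM; growth read once vehicle control cultures reached saturation at 30 °C; 1 = growth at the plate median or of vehicle wells; lower values mean less growth of the strain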
Settings: S. cerevisiae deletion strains, growth OD

Measured: normalized growth

CC(CN(C)C)CN1c2ccccc2CCc2ccccc21 (stereo not given)
active: locus YAL021C, strain ccr4, active compounds read low 0.893 | locus YDR137W, strain rgp1, active compounds read low 1.2 [resistant] | locus YHR013C, strain ard1, active compounds read low 0.833
inactive: locus YAL013W, strain DEP1, active compounds read low 1 | locus YAL026C, strain drs2, active compounds read low 0.982 | locus YAL030W, strain snc1, active compounds read low 0.977 | locus YAL040C, strain CLN3, active compounds read low 1.03 | locus YBL061C, strain skt5, active compounds read low 0.984 | locus YBR009C, strain hhf1, active compounds read low 0.972 | locus YBR021W, strain FUR4, active compounds read low 1.01 | locus YBR023C, strain chs3, active compounds read low 0.975 | locus YBR171W, strain sec66, active compounds read low 0.963 | locus YBR229C, strain ROT2, active compounds read low 1.01 | locus YBR231C, strain swc5, active compounds read low 0.976 | locus YBR279W, strain paf1, active compounds read low 0.988 | locus YCL011C, strain gbp2, active compounds read low 0.973 | locus YCL016C, strain dcc1, active compounds read low 0.974 | locus YCL029C, strain bik1, active compounds read low 1.02 | locus YCL061C, strain MRC1 (second series), active compounds read low 1.01 | locus YCL061C, strain MRC1, active compounds read low 0.986 | locus YCL069W, strain vba3, active compounds read low 0.969 | locus YCR088W, strain abp1, active compounds read low 0.977 | locus YDL005C, strain med2, active compounds read low 0.973 | locus YDL035C, strain GPR1, active compounds read low 1.01 | locus YDL040C, strain nat1, active compounds read low 0.976 | locus YDL074C, strain BRE1, active compounds read low 1.02 | locus YDL101C, strain DUN1, active compounds read low 1 | locus YDL134C, strain PPH21, active compounds read low 1.01 | locus YDL185W, strain tfp1, active compounds read low 1.02 | locus YDL192W, strain arf1, active compounds read low 1.01 | locus YDR001C, strain nth1, active compounds read low 0.977 | locus YDR069C, strain doa4, active compounds read low 0.921 | locus YDR101C, strain arx1, active compounds read low 1.02 | locus YDR150W, strain NUM1, active compounds read low 1.02 and 1.01 | locus YDR159W, strain sac3, active compounds read low 0.977 | locus YDR162C, strain NBP2, active compounds read low 1.01 | locus YDR195W, strain ref2 0.999 | locus YDR297W, strain sur2, active compounds read low 0.975 | locus YDR318W, strain mcm21, active compounds read low 1.02 | locus YDR334W, strain swr1, active compounds read low 0.946 | locus YDR335W, strain msn5, active compounds read low 0.975 | locus YDR363W, strain ESC2, active compounds read low 0.993 | locus YDR388W, active compounds read low 1.02 | locus YDR392W, strain spt3, active compounds read low 0.96 | locus YDR502C, strain sam2, active compounds read low 1.03 | locus YEL003W, strain gim4, active compounds read low 0.965 | locus YEL037C, strain rad23, active compounds read low 0.954 | locus YEL061C, strain CIN8 (second series), active compounds read low 0.96 | locus YEL061C, strain CIN8, active compounds read low 1.01 | locus YER002W, strain NOP16, active compounds read low 1.01 | locus YER015W, strain faa2, active compounds read low 0.961 | locus YER016W, strain bim1, active compounds read low 0.975 | locus YER110C, active compounds read low 1.02 | locus YER111C, strain swi4, active compounds read low 0.974 | locus YER155C, strain BEM2 (second series), active compounds read low 0.948 | locus YER155C, strain BEM2, active compounds read low 1 | locus YER167W, strain BCK2, active compounds read low 1.01 | locus YFR010W, strain ubp6, active compounds read low 0.954 | locus YGL078C, strain dbp3, active compounds read low 1.01 | locus YGL086W, strain mad1, active compounds read low 1.01 | locus YGL167C, strain pmr1, active compounds read low 0.98 | locus YGL173C, strain kem1, active compounds read low 0.972 | locus YGL227W, strain vid30, active compounds read low 0.978 | locus YGL240W, strain doc1, active compounds read low 0.969 | locus YGL248W, strain PDE1, active compounds read low 0.996 | locus YGL253W, strain hxk2, active compounds read low 0.977 | locus YGR078C, strain PAC10, active compounds read low 1.01 | locus YGR135W, strain pre9, active compounds read low 1.02 | locus YGR229C, strain SMI1, active compounds read low 0.978 | locus YGR252W, strain gcn5, active compounds read low 0.97 | locus YHR027C, strain rpn1, active compounds read low 0.966 | locus YHR030C, strain SLT2, active compounds read low 1.02 and 0.988 | locus YHR079C, strain IRE1 (second series), active compounds read low 1.01 | locus YHR079C, strain IRE1, active compounds read low 0.981 | locus YHR094C, strain hxt1, active compounds read low 1.01 | locus YHR129C, strain ARP1, active compounds read low 1.01 | locus YHR142W, strain chs7, active compounds read low 0.971 | locus YHR200W, strain rpn10, active compounds read low 1.03 | locus YIL066C, strain RNR3, active compounds read low 1 | locus YIL073C, strain SPO22, active compounds read low 1.07 | locus YIL125W, strain kgd1, active compounds read low 1.01 | locus YIR030C, strain dcg1, active compounds read low 1.01 | locus YJL092W, strain hpr5, active compounds read low 0.936 | locus YJL095W, strain BCK1 (second series), active compounds read low 0.984 | locus YJL095W, strain BCK1, active compounds read low 0.984 and 0.986 | locus YJL115W, strain asf1, active compounds read low 0.957 | locus YJL129C, strain trk1, active compounds read low 0.973 | locus YJL134W, strain LCB3, active compounds read low 1 | locus YJL154C, strain vps35, active compounds read low 0.978 | locus YJL164C, strain tpk1, active compounds read low 0.973 | locus YJL166W, strain qcr8, active compounds read low 0.963 | locus YJL168C, strain set2, active compounds read low 1.02 | locus YJL187C, strain SWE1 (second series), active compounds read low 0.988 | locus YJL187C, strain SWE1, active compounds read low 0.965 | locus YJR043C, strain POL32, active compounds read low 1
